Shown are actives, neighbours in structure and some others; about 1.1% of the full set was active somewhere.
TrxR1 substrate – qHTS Assay for Substrates of Mammalian Selenoprotein Thioredoxin Reductase 1 (TrxR1): qHTS. Thioredoxin reductase 1, cytoplasmic (Rattus norvegicus), O89049. purified TrxR1 substrate turnover, NADPH consumption readout. Potency, µM (series often up to 114 µM), for inactives: at the top dose activity change, negative = substrate turnover. actives 0.01% (n = 390,000). AID 588456, 2011; also: potency is read from the fitted curve at half-maximal effect; % is scaled to controls: 0 for no effect and ±100 for the full control effect; nearly all actives have a fitted effect of over 50% in size
Target sequence (O89049 whole entry, looked up): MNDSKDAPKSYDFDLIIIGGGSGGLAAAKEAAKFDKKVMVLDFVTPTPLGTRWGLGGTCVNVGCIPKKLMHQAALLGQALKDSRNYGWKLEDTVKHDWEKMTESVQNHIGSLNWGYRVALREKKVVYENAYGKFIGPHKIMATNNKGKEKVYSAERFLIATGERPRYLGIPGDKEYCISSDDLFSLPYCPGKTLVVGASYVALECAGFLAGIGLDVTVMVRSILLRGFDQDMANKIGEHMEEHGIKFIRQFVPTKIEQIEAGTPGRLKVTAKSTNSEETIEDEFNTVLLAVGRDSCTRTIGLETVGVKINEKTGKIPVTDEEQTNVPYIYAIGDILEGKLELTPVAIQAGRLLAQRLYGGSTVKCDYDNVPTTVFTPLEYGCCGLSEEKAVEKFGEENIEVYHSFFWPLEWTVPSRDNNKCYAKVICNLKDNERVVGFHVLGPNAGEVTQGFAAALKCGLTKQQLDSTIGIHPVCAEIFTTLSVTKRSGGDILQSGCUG
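Rat TrxR1, dispensed at 90 nM, was prereduced with 400 uM NADPH (final) for 5 min at ~22 deg C, then incubated with compound 15 min before 400 uM selenite. A first-read NADPH fluorescence drop versus no-compound background flagged substrates.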
TrxR1 inh – qHTS Assay for Inhibitors of Mammalian Selenoprotein Thioredoxin Reductase 1 (TrxR1): qHTS. Thioredoxin reductase 1, cytoplasmic (Rattus norvegicus), O89049. recombinant rTrxR1, NADPH fluorescence consumption, selenite substrate. Potency, µM (doses to about 114 µM), for inactives: at the top dose activity change, negative = inhibition, hits mostly inhibitors. actives 1% (n = 390,000); also: potency is read from the fitted curve at half-maximal effect; % is scaled to controls: 0 for no effect and ±100 for the full control effect; nearly all actives have a fitted effect of over 65% in size
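Rat TrxR1 (90 nM in the dispensed reagent) was pre-reduced with 400 uM NADPH for 5 min at room temperature, then incubated with compound for 15 min. After 400 uM selenite was added, NADPH fluorescence (Ex 340/Em 450 nm) was followed for 8 min.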
RGS4 inh – Inhibitors of Regulator of G Protein Signaling (RGS) 4: qHTS; Transcreener GDP fluorescence polarization, RGS4-accelerated GTP hydrolysis; Potency, µM (series often up to 114 µM), for the others: at the highest dose activity change, negative = inhibition, hits mostly inhibitors; actives 0.039% (n = 390,000); AID 504845, 2011; also: potency is read from the fitted curve at half-maximal effect; % is scaled to controls: 0 for no effect and ±100 for the full control effect; nearly all actives have a fitted effect of over 75% in size
Target sequence (P49798 whole entry, looked up): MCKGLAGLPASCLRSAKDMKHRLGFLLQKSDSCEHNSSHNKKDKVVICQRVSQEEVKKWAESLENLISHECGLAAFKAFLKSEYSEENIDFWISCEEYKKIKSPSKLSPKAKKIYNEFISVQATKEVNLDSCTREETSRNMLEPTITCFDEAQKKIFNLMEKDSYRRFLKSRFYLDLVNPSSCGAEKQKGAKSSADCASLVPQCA
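MLSMR compounds (23 nl, pin-transferred) preincubated 10 min at room temperature with a 500nM (2x) first reagent, then RGS4 at 900nM (2x) plus Transcreener GDP mix added; fluorescence polarization (620/688 nm) read before and after 90 min at 30 °C.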
mIDH1 inhibitor – qHTS for Inhibitors of mutant isocitrate dehydrogenase 1 (IDH1): qHTS. Isocitrate dehydrogenase [NADP] cytoplasmic (Homo sapiens), O75874. IDH1-R132H enzyme, NADPH consumption, diaphorase/resazurin fluorescence. Potency, µM (titrated, usually from 76.6 µM), without a hit: top-dose activity change, negative = inhibition, most hits filed as inhibitors. actives 0.093% (n = 390,000). AID 602179, 2012; also: potency is read from the fitted curve at half-maximal effect; % is scaled to controls: 0 for no effect and ±100 for the full control effect; nearly all actives have a fitted effect of over 65% in size
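IDH1-R132H (0.5 ug/mL) preincubated 30 min with compound, then NADPH (0.016 mM) and alpha-KG (2 mM) added; 80 min at RT, pH 7.5. Remaining NADPH coupled via diaphorase/resazurin to fluorescence (540/590 nm); concentration-response curves normalized to no-enzyme control.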
Eya2 inh – qHTS Assay for Inhibitors of the Phosphatase Activity of Eya2 | Protein phosphatase EYA2 (Homo sapiens), O00167 | recombinant Eya2, OMFP fluorescence dephosphorylation (OMFP is methylfluorescein phosphate) | actives 0.006% (n = 330,000) | Potency, µM (highest dose often 76.9 µM), for inactives: at the highest dose activity, negative = inhibition, hits mostly inhibitors; also: potency is read from the fitted curve at half-maximal effect; % is scaled to controls: 0 for no effect and ±100 for the full control effect
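Eya2 protein (added as 0.2 uM solution) was preincubated with compound for 10 min at ambient temperature in 50 mM HEPES pH 7.5, 50 mM NaCl, 5 uM MgCl2, 0.05% BSA, 1 mM DTT. OMFP (added at 50 uM) then reacted 10 min; fluorescence read at 485/525 nm.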
IDH1 autofl – qHTS for Inhibitors of mutant isocitrate dehydrogenase 1 (IDH1): Cherrypicks Autofluorescence Interference. Resorufin detection reagent fluorescence interference, cell-free. 750 tested, under 10 active. inhibition of signal, % at 51.2 µM. shares compounds with mIDH1 inhibitor. AID 623980, 2012;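 also: 0% = wells with normal resorufin and full inhibition = wells lacking resorufin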
IDH1 WT – qHTS for Inhibitors of mutant isocitrate dehydrogenase 1 (IDH1): Cherrypicks in WT IDH1. shares compounds with mIDH1 inhibitor. WT IDH1 enzyme, NADPH diaphorase/resazurin fluorescence. Potency, µM (doses to about 115 µM), for inactives: at the highest dose activity change, negative = inhibition, hits mostly inhibitors. actives 9% (n = 750). AID 623995, 2012;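 also: potency is read from the fitted curve at half-maximal effect; 0% = full WT IDH1 enzyme control and full inhibition = no enzyme wells; nearly all actives have a fitted effect of over 55% in size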
mIDH1 confirm – qHTS for Inhibitors of mutant isocitrate dehydrogenase 1 (IDH1): Confirmation of Cherrypicks; Potency, µM (titrated, usually from 76.6 µM), inactives show at the top dose activity change, negative = inhibition, most hits filed as inhibitors; IDH1 R132H enzyme, NADPH diaphorase/resazurin fluorescence; actives 83% (n = 750); AID 624002, 2012; shares compounds with mIDH1 inhibitor; also: potency is read from the fitted curve at half-maximal effect; nearly all actives have a fitted effect of over 50% in size
Numbers without * were called inactive; [ ] = another dose, or the depositor's remark. Calls follow the shape of the dose curve; as a rule, active = well fitted curve in the direction sought with a large enough effect; inconclusive = small, poorly fitted or top-dose-only effect, or another doubt; inactive = no such curve, though single readings can be large; an effect the other way counts as inactive or inconclusive.

Screening O=[N+]([O-])c1c(Nc2ccc(O)cc2)cc(Cl)c2nonc12 returned TrxR1 substrate 3%[57.1 µM], TrxR1 inh inconclusive, RGS4 inh inconclusive, mIDH1 inhibitor -18% and Eya2 inh -9%.
For Cc1ccc(N2C(=O)c3n[nH]c(C)c3C2c2ccc(Cl)cc2)cc1 (stereo unspecified) the results were TrxR1 substrate -1%, TrxR1 inh 12%, RGS4 inh -9%, mIDH1 inhibitor inconclusive, IDH1 autofl -3, IDH1 WT -3% and mIDH1 confirm 45µM*.
`Oc1ccc(C(c2nnnn2C2CCCCC2)N2CCOCC2)cc1` (stereo unspecified) gave TrxR1 substrate 5%[57.1 µM], TrxR1 inh -15%[57.1 µM], RGS4 inh 8%, mIDH1 inhibitor 6% and Eya2 inh -4%.
For Cc1ccc(C(C(=O)NC2CCCCC2)N(C(=O)Cc2c[nH]c3ccccc23)c2ccccc2)o1 (stereo unspecified) the results were TrxR1 substrate 5%, TrxR1 inh -3%, RGS4 inh -28%, mIDH1 inhibitor inconclusive, Eya2 inh -12%, IDH1 autofl -9, IDH1 WT -12% and mIDH1 confirm 7.1µM*.
CCCOC(=O)CSC1=C(C#N)C(c2ccccc2OC)C(C#N)C(=O)N1 (stereo unspecified) was read as TrxR1 substrate -7%, TrxR1 inh -20%, RGS4 inh -40%, mIDH1 inhibitor inconclusive, Eya2 inh -27%, IDH1 autofl 6, IDH1 WT 91% and mIDH1 confirm 45µM*.
`Cc1ccc(-c2ccc(/C=C3\C(=O)ON=C3c3ccccc3)o2)c([N+](=O)[O-])c1` gave TrxR1 substrate -8%[57.1 µM], TrxR1 inh 11µM*, RGS4 inh inconclusive, mIDH1 inhibitor 52µM*, Eya2 inh -13%, IDH1 autofl 7, IDH1 WT 79µM* and mIDH1 confirm 35µM*.
`CCC(NC(=O)C1CCCO1)c1ccccc1` (stereo unspecified) gave TrxR1 substrate -5%, TrxR1 inh 15%[57.1 µM], RGS4 inh -15%, mIDH1 inhibitor 0% and Eya2 inh 2%.
`O=C(NCCS(=O)(=O)N1CCN(c2ccccc2)CC1)C1CC(=O)N(c2ccccc2)C1` (stereo unspecified) gave TrxR1 substrate -4%, TrxR1 inh 4%, RGS4 inh 17%, mIDH1 inhibitor -5% and Eya2 inh -7%.
Screening CCC[C@@H]1C[C@@]1(CCC)[C@@H](NP(=O)(c1ccccc1)c1ccccc1)c1ccc(C(=O)OC)cc1 returned TrxR1 substrate 9%[57.1 µM], TrxR1 inh 26%[57.1 µM], RGS4 inh 12%, mIDH1 inhibitor inconclusive, Eya2 inh -10%, IDH1 autofl -3, IDH1 WT -4% and mIDH1 confirm 22µM*.
For COc1ccc(N(C(=O)c2snc(C(N)=O)c2N)C(C(=O)NC2CCCC2)c2ccc(F)cc2)c(OC)c1 (stereo unspecified) the results were TrxR1 substrate 17%, TrxR1 inh -7%, RGS4 inh 8%, mIDH1 inhibitor inconclusive, Eya2 inh 13%, IDH1 autofl -2, IDH1 WT -7% and mIDH1 confirm inconclusive.
CC(/C=C/c1ccco1)=N\NC(=O)CNc1cccc(C)c1 was read as TrxR1 substrate 0%, TrxR1 inh 17%, RGS4 inh 0%, mIDH1 inhibitor -2% and Eya2 inh 3%.
For COc1ccc(CC(=O)Nc2sc3c(c2C(N)=O)CCCC3)cc1 the results were TrxR1 substrate 4%, TrxR1 inh 19%, RGS4 inh -17%[56.9 µM], mIDH1 inhibitor 0% and Eya2 inh -7%.
`O=C(O)CCCCCN1C(=O)/C(=C/c2cn(-c3ccccc3)nc2-c2cccs2)SC1=S` gave TrxR1 substrate -16%, TrxR1 inh -17%, RGS4 inh inconclusive, mIDH1 inhibitor inconclusive, IDH1 autofl -2, IDH1 WT 1% and mIDH1 confirm 35µM*.
Screening O=C1CCSC2(C(=O)N(Cc3ccc(F)cc3)c3ccccc32)N1c1cccc(F)c1 (stereo unspecified) returned TrxR1 substrate -4%, TrxR1 inh 5%, RGS4 inh inconclusive, mIDH1 inhibitor 28µM*, IDH1 autofl -1, IDH1 WT -17% and mIDH1 confirm inconclusive.
Screening CC1(c2ccccc2)O[C@@H]2C[C@H]3[C@@H]4CCC5=CC(=O)C=C[C@]5(C)[C@@]4(F)[C@@H](O)C[C@]3(C)[C@]2(C(=O)CO)O1 (stereo partly specified) returned TrxR1 substrate -8%, TrxR1 inh 9%, RGS4 inh -4%, mIDH1 inhibitor 29µM*, Eya2 inh 10%, IDH1 autofl -6, IDH1 WT -14% and mIDH1 confirm 5µM*.
For CC(C)c1ccc(NC(=O)C(c2ccccc2)N2CC(=O)Nc3ccccc32)cc1 (stereo unspecified) the results were TrxR1 substrate 2%, TrxR1 inh 19%, RGS4 inh -29%, mIDH1 inhibitor inconclusive, Eya2 inh -7%, IDH1 autofl 0, IDH1 WT -2% and mIDH1 confirm 25µM*.
Screening Oc1ccc(Cl)cc1/C=N/c1nccs1 returned TrxR1 substrate 1%, TrxR1 inh inconclusive, RGS4 inh 5%, mIDH1 inhibitor 0% and Eya2 inh 20%.
O=C(NC1CCCC1)C(c1ccccc1)N(Cc1ccco1)C(=O)Cc1cccs1 (stereo unspecified) was read as TrxR1 substrate 0%, TrxR1 inh -6%, RGS4 inh 7%, mIDH1 inhibitor inconclusive, Eya2 inh -20%, IDH1 autofl -5, IDH1 WT 2% and mIDH1 confirm 28µM*.
Screening O=C(CSc1nc2ccccc2[nH]1)NCC1CCCO1 (stereo unspecified) returned TrxR1 substrate 7%[57.1 µM], TrxR1 inh 4%[57.1 µM], RGS4 inh 6%, mIDH1 inhibitor 5% and Eya2 inh -4%.

Compound activity (PubChem)
